Measured values published in ChEMBL document CHEMBL3988442, “University of Dundee, Small-Polar-MMV Screening Library” (2021).
Out of some 48,000 compounds screened, about 13,000 (27%) showed an effect of 50% or more. This is one part of the list.

System: Wolbachia pipientis
Experiment: Anti-Wolbachia Cell-Based Screen
Type: functional
Parameters: scale not given: in the data most compounds retested in dose-response had high values
Conditions: 5 µM

SMILES | Percent Effect [%]
O=C(C1CC1)N1CCN(Cc2coc(-c3ccc(Cl)cc3)n2)CC1 | 3.08
O=C(O)c1cnc2c(cnn2C2CCCC2)c1 | -9.214
Cc1nncn1CCNC(=O)C(C)(C)c1cccc(F)c1 | -15.91
CCn1cc(S(=O)(=O)NC(=O)CCc2c[nH]c3ccccc23)cn1 | 5.036
Cl.Cl.O=C(NCc1cncc2c1CCN(C1CCOC1)C2)c1ccco1 (stereo unspecified) | 112.9
Cc1noc(C)c1CN1CCc2ncnc(-c3ccc(F)cc3)c2CC1.O=C(O)C(F)(F)F | 85.48
O=C(CO)N1CCOC2(CCCN(c3ncc(F)cn3)C2)C1.O=C(O)C(F)(F)F (stereo unspecified) | 5.697
COc1ccc(NC(=O)CSC(F)(F)F)cn1 | 1.311
CN(CCc1ccccn1)C(=O)Nc1cccnc1N1CCCC1 | -10.3
Cc1cccc(CN2C[C@@H]3OCCN(c4ccnc(N(C)C)n4)[C@@H]3C2)c1.O=C(O)C(F)(F)F | 91.52
CCc1noc(CS(=O)(=O)CC=C(C)C)n1 | -4.555
COc1cccc(CSCC(=O)NCc2cccnc2)c1 | 3.69
Cc1ccc(-c2nnc(NC(=O)c3ccn(C)c(=O)c3)[nH]2)s1 | 1.444
CCN(CC)CCNC(=O)c1ccc(-n2ccc3ccccc32)s1 | 94.19
COCCN1CCCC(c2ccnc3c(C(N)=O)cnn23)C1 (stereo unspecified) | 97.31
Cc1cc(CN(C)Cc2csc(-c3ccc(C(C)C)cc3)n2)no1 | -4.334
COc1ccccc1CNC(=O)N1CCCC(CO)C1 (stereo unspecified) | 3.322
COc1cccc(CCN2C[C@H]3CCNCC[C@H]3S2(=O)=O)c1.O=C(O)C(F)(F)F | 12.24
CCc1c(NCc2cccnc2)cnn1CC(C)C | -15.31
O=C(O)C(F)(F)F.O=S(=O)(C1CC1)N1CC[C@@H](OCC2CC2)[C@@H]1Cc1ccncc1 | -7.9
Cn1ccnc1SCCNc1ccnc(C(F)(F)F)n1 | 2.447
CCC1=N[C@@]2(CC[C@@H]3CN(Cc4ccc(C)cc4)C[C@@H]32)C(=O)N1C.O=C(O)C(F)(F)F | 81.5
Cc1noc(CCCC(=O)NCC(c2ccco2)N2CCCC2)n1 (stereo unspecified) | 1.423
Cc1nc(N2CCOc3ccc(CO)cc3C2)c2nc(C)oc2n1 | -3.074

SMILES | Percent Effect [%]
Nc1ccnc(-c2cc(NC3CCNCC3)nc3[nH]ccc23)c1 | 10.25
Cn1cc(CN2C[C@@H]3COC[C@]3(CNC(=O)c3ccco3)C2)cn1.O=C(O)C(F)(F)F | -7.864
CN(C)S(=O)(=O)N1C[C@@H]2CC[C@H](C1)N(Cc1ccc3c(c1)OCCO3)C2 | 2.095
CNc1cnc(CC2COCCN(CCOc3ccccc3)C2)cn1 (stereo unspecified) | 158.8
Cc1nccn1CCCN1CCCC(c2nccn2CC2CCC2)C1 (stereo unspecified) | 94.54
COCCN(C)C[C@@H]1CN(Cc2ccnc3ccccc23)C[C@@H]1CO | 90.52
CC(NC(=O)NCCCO)c1ccc2c(c1)OCCO2 (stereo unspecified) | 6.207
c1cnn(CC2CCCN2c2ncnc3ccsc23)c1 (stereo unspecified) | 77.53
CN1CCN(C(=O)c2ncn3c2CN(C)S(=O)(=O)c2ccccc2-3)CC1.O=C(O)C(F)(F)F | 82.4
N#Cc1ccc(SCCC(=O)Nc2ccc(CC(N)=O)cc2)cc1 | -23.76
O=C1Nc2ccccc2/C1=C1\CCCN1 | 133.6
Cc1ccccc1CN1CCN(Cc2nccn2C)CC1 | -1.21
COc1ccc(CNc2nncs2)cc1F | -12.2
OC1CCN(c2ccccc2NCc2nc(-c3ccoc3)no2)CC1 | 5.706
O=C(CCc1ncc(-c2ccc(F)cc2)o1)NCCN1CCOCC1 | 3.155
Cc1nccnc1N1CCC2(CCCN(C3CCOCC3)C2=O)C1 (stereo unspecified) | 28.32
O=C(CN1CCc2c(ncn2C2CC2)C1)NC1CCOCC1 | 127.5
COCc1nc(NC(C)Cc2cc(C)n[nH]2)c2cnn(C)c2n1 (stereo unspecified) | 4.118
Cn1nc(C2CCCN2)c2c(C(=O)NC3CC3)cc(C3CC3)nc21 (stereo unspecified) | 135.7
Cc1cccc(CN2CCc3c(nc(N4CCCCC4C)[nH]c3=O)C2)n1 (stereo unspecified) | -2.625
CN1CCN(Cc2cccnc2)C2(CCN(c3ncc(F)cn3)C2)C1=O.O=C(O)C(F)(F)F.O=C(O)C(F)(F)F (stereo unspecified) | -9.065
CCOc1ccc(S(=O)(=O)NCCc2ccc(N(C)C)cc2)cc1C | 13.74
CNC(=O)c1cc2c(nc1N(C)C)CCN(c1ncccn1)CC2.O=C(O)C(F)(F)F | 100.6
CC(=O)c1cccc(OCCCC(=O)N(C)Cc2ccccn2)c1 | 14.18

SMILES | Percent Effect [%]
O=C(Cc1ccc(O)c(Cl)c1)N1CCCCC1CCn1cccn1 (stereo unspecified) | -6.522
CCCC(C)Sc1nnnn1C1CCOCC1 (stereo unspecified) | -26.91
Cc1ccc(NC2CCN(C(=O)CCc3ccsc3)CC2)nn1 | 107.5
CCn1cc(CN2CCCN(C(=O)c3ccoc3)CC2)cn1 | 93.78
COCCOC[C@]1(CNCc2cccc(OC)c2)C[C@@H](O)[C@@H](O)C1.Cl | 2.999
O=C(NCC1CC1)C1CCC2(CCN(C(=O)c3cnccn3)CC2)O1 (stereo unspecified) | 100.2
CC(C)c1nc(C2CCCN2CCc2ccccn2)no1 (stereo unspecified) | 92.65
CC(C)(C)C(=O)c1ccsc1NC(=O)CCNC(=O)c1ccco1 | -2.755
Cc1cccc(OC2CCN(c3ccc(C#N)cn3)CC2)n1 | -50.95
N#Cc1ccccc1CN1CCC(c2nccn2CC(N)=O)CC1 | -2.764
O=C(O)C(F)(F)F.O=C([C@@H]1CN(Cc2nccs2)C[C@H]2OCC[C@H]21)N1CCOCC1 | -26.11
COc1cccc(-n2cc(-c3ccnc(N[C@H](CO)C(C)C)n3)cn2)c1 | 4.852
CCOc1ncccc1C(=O)N(C)Cc1ncc(C)c(OC)c1C | -9.581
COC(=O)c1cc(NC(=O)NCC2CCS(=O)(=O)C2)ccc1Cl (stereo unspecified) | -31.29
CO[C@@H]1CN(c2ccccc2)S(=O)(=O)[C@@]12CCN(Cc1ccccc1)C2 | 116.8
O=C(O)C(c1ccc2[nH]ccc2c1)N1CCN(c2cnccn2)CC1 (stereo unspecified) | -11.7
c1ccc2c(c1)CC(N1CCCN(Cc3cccc4nonc34)CC1)C2 | -60.59
CCCC(C)CN1CCC(n2cc(C3CCCC3)nn2)CC1 (stereo unspecified) | 0.2453
CN(C)C(=O)C1CN(Cc2ccsc2)CCN(S(C)(=O)=O)C1 (stereo unspecified) | 92.25
Cc1c(C(=O)O)nnn1-c1cccc2cccnc12 | -7.776
Cc1cc(F)ccc1NC(=O)Cn1cc(C(=O)O)ccc1=O | -9.145
CN(Cc1ccco1)C(=O)[C@@]12CNC[C@@H]1CN(C1CCCC1)C2 | -1.971
Cc1cnn(CC(=O)N2CCC3(CCC(=O)N(C4CCCC4)C3)CC2)c1 | -24.67
